A selection: hits, their analogues and other compounds. The true share with any hit is near 1.1%.
LAP4 TOR yeast – modulators of LAP4-GFP expression in yeast, primary screen, S. cerevisiae, multiplex flow cytometry, MLPCN library; 3 h; median GFP as percent of DMSO wells; GFP response vs DMSO, % at 10 µM; actives 0.34% (n = 320,000); AID 2023, 2009;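 active = GFP response vs DMSO above a set limit, about the screen mean plus 3 SD, cut at about 150% in these data; inconclusive = under 70 cell events counted for the yeast strain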
CIT2-GFP yeast – modulators of CIT2-GFP expression in yeast, primary screen, S. cerevisiae, GFP fusion, multiplex flow cytometry, MLPCN library | S. cerevisiae CIT2-GFP strain, 3 h; 100 means same as DMSO wells | GFP response vs DMSO, % at 10 µM | actives 0.065% (n = 320,000) | AID 2029, 2009;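 active = GFP response relative to DMSO above a set limit, near the screen mean plus 3 SD, cut at about 150% in these data; inconclusive = Fewer than 70 cells measured for a yeast strain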;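 also: ratio of well median GFP fluorescence to mean of DMSO wells on the plate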
VLA-4 inh – inhibition in human VLA-4 binding assay, primary screen, VLA-4 allosteric modulator project, MLPCN library, flow cytometry, VLA-4 expressing cells. Integrin alpha-4 (Homo sapiens), P13612. ligand binding flow cytometry. inhibition, % (about 7 µM as worked out from the volumes in the protocol). actives 0.2% (n = 330,000). AID 2557, 2010; in the data active = inhibition above about 50%
RPL19A-GFP yeast – RPL19A-GFP expression modulators in yeast, primary screen, cell-based, S. cerevisiae, multiplex flow cytometry, MLPCN. percent response vs DMSO, % at 10 µM. S. cerevisiae RPL19A-GFP strain, 3 h; hits give low values. actives 0.3% (n = 330,000);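 active = percent response vs DMSO below 50%; inconclusive = fewer than 70 events counted for the yeast strain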;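 also: median channel GFP fluorescence of the barcoded RPL19A-GFP strain; ratio of sample median GFP to plate DMSO average so 100% = DMSO; lower means less RPL19A-GFP as with rapamycin TOR inhibition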
MEP2 TOR yeast – modulators of MEP2-GFP levels in yeast, primary screen, S. cerevisiae, multiplex flow cytometry, MLPCN library; S. cerevisiae MEP2-GFP strain, 3 h; 100% = DMSO control level; GFP response vs DMSO, % at 10 µM; actives 0.51% (n = 330,000); AID 2016, 2009;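 active = GFP response versus DMSO above a set limit, roughly screen mean plus 3 SD, cut at about 180% in these data; inconclusive = fewer than 70 cells counted for a yeast strain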;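 also: median GFP fluorescence of the barcode-gated MEP2-GFP cells per well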
AGP1-GFP MLPCN – modulators of AGP1-GFP expression in yeast TOR pathway, primary screen, cell-based, multiplex flow cytometry, S. cerevisiae, MLPCN library; 3 h; GFP as percent of DMSO wells; actives 0.02% (n = 320,000); GFP response vs DMSO, % at 10 µM; AID 2066, 2009;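 active = GFP response relative to DMSO above a set limit, near screen average plus 3 SD, cut at about 150% in these data; inconclusive = fewer than 70 cells counted for the yeast strain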;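 also: median GFP channel fluorescence of the gated AGP1 strain per well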
Active calls of the source: *; [ ] = dose if it differs, or a comment.

Screening COc1cccc(CC(=O)Nc2ncc(C)s2)c1 returned LAP4 TOR yeast 65.6, CIT2-GFP yeast inconclusive, VLA-4 inh -4.1, RPL19A-GFP yeast 44.7*[may fluoresce violet], MEP2 TOR yeast 189.9*[may fluoresce violet] and AGP1-GFP MLPCN inconclusive.
`COc1cc(C(=O)NCC(=O)Nc2c(C)cccc2C)ccc1OCC(=O)N1CCOCC1` gave LAP4 TOR yeast 93.4, CIT2-GFP yeast 93.7, VLA-4 inh -3.1, RPL19A-GFP yeast 99.3, MEP2 TOR yeast 102.4 and AGP1-GFP MLPCN 97.8.
Cc1[nH]nc(SCC(=O)NC2CCCCC2)c1[N+](=O)[O-] was read as LAP4 TOR yeast 100.5, CIT2-GFP yeast 102.5, VLA-4 inh 9.9, RPL19A-GFP yeast 93.4, MEP2 TOR yeast 91.9 and AGP1-GFP MLPCN 101.5.
`Cc1ccc(Cl)cc1N1CCN(C(=O)CSc2ccsc2[N+](=O)[O-])CC1` gave LAP4 TOR yeast 117.4, CIT2-GFP yeast 97.6, VLA-4 inh 9.5, RPL19A-GFP yeast 98.1, MEP2 TOR yeast 184.1* and AGP1-GFP MLPCN 97.1.
Screening O=C(NCCCN1CCOCC1)c1cccc(S(=O)(=O)N2CCOCC2)c1 returned LAP4 TOR yeast active[may fluoresce green], CIT2-GFP yeast active[may fluoresce green], VLA-4 inh inactive, RPL19A-GFP yeast inactive, MEP2 TOR yeast active[may fluoresce green] and AGP1-GFP MLPCN active[may fluoresce green].
Screening COc1ccc(OC)c(NC(=O)CN2CCc3ccccc3C2)c1 returned LAP4 TOR yeast 95.4, CIT2-GFP yeast inconclusive, VLA-4 inh -7.8, RPL19A-GFP yeast 38.8*[may fluoresce violet], MEP2 TOR yeast 395.5*[may fluoresce violet] and AGP1-GFP MLPCN 21.1.
Screening Cc1cc(NC(=O)C(C)SCC(=O)N(Cc2ccccc2)c2ccccc2)no1 (configuration not stated) returned LAP4 TOR yeast 104.4, CIT2-GFP yeast 109.6, VLA-4 inh 4.8, RPL19A-GFP yeast 100.8, MEP2 TOR yeast 99.1 and AGP1-GFP MLPCN 110.4.
Cc1cc(Cl)ccc1OCCCC(=O)N1CCOCC1 was read as LAP4 TOR yeast 74.7, CIT2-GFP yeast inconclusive, VLA-4 inh -3.4, RPL19A-GFP yeast 36.4*[may fluoresce violet], MEP2 TOR yeast 222.0*[may fluoresce violet] and AGP1-GFP MLPCN inconclusive.
Screening COc1ccc(C(C(=O)NC(C)(C)C)N(C(=O)CCC(=O)Nc2cc(C)on2)c2ccc(C)c(C)c2)cc1 (configuration not stated) returned LAP4 TOR yeast 86.4, CIT2-GFP yeast inconclusive, VLA-4 inh -8.4, RPL19A-GFP yeast 56.8, MEP2 TOR yeast 319.2*[may fluoresce violet] and AGP1-GFP MLPCN inconclusive.
`CC1(C)CC(=O)/C(=C(\O)c2ccccc2)C(=NCCO)C1` gave LAP4 TOR yeast 102.8, CIT2-GFP yeast inconclusive, VLA-4 inh 26.1, RPL19A-GFP yeast 37.8*[may fluoresce violet], MEP2 TOR yeast 205.6*[may fluoresce violet] and AGP1-GFP MLPCN 75.0.
CCC(Oc1ccccc1)C(=O)Nc1ccc(S(=O)(=O)Nc2ncccn2)cc1 (configuration not stated) was read as LAP4 TOR yeast 76.5, CIT2-GFP yeast inconclusive, VLA-4 inh -5.9, RPL19A-GFP yeast 103.4, MEP2 TOR yeast 236.1*[may fluoresce violet] and AGP1-GFP MLPCN 21.5.
For O=c1[nH]c(CN(CCO)CCO)nc2c1C1(CCCCC1)Cc1ccccc1-2 the results were LAP4 TOR yeast 86.2, CIT2-GFP yeast inconclusive, VLA-4 inh 1.3, RPL19A-GFP yeast 42.3*[may fluoresce violet] and MEP2 TOR yeast 288.8*[may fluoresce violet].
`COc1ccc(C2NC(=O)c3sc4nc(C)c(C(C)=O)c(-c5ccc(Cl)cc5)c4c3N2)cc1` (configuration not stated) gave LAP4 TOR yeast 97.2, CIT2-GFP yeast inconclusive, VLA-4 inh -1.4, RPL19A-GFP yeast 30.1*[may fluoresce violet], MEP2 TOR yeast 416.9*[may fluoresce violet] and AGP1-GFP MLPCN 31.9.
CCc1sc(C(=O)N2CCc3ccccc32)cc1C was read as LAP4 TOR yeast 158.0*, CIT2-GFP yeast 86.0, VLA-4 inh -3.3, RPL19A-GFP yeast 94.3, MEP2 TOR yeast 110.8 and AGP1-GFP MLPCN 97.6.
For Cc1ccc(/C=C2/NC(=O)N(Cc3ccccc3)C2=O)o1 the results were LAP4 TOR yeast 172.3*, CIT2-GFP yeast 95.8, VLA-4 inh -3.6, RPL19A-GFP yeast 101.9, MEP2 TOR yeast 97.7 and AGP1-GFP MLPCN 96.1.
For CC(C)(C)NC(=O)C(c1ccco1)N(Cc1ccc2c(c1)OCO2)C(=O)c1snc(C(N)=O)c1N (configuration not stated) the results were LAP4 TOR yeast 89.9, CIT2-GFP yeast 100.5, VLA-4 inh 0.2, RPL19A-GFP yeast 105.0, MEP2 TOR yeast 101.6 and AGP1-GFP MLPCN 99.8.
CC(C)[C@H](NC(=O)c1ccccc1F)C(=O)NCc1ccc(S(N)(=O)=O)cc1 was read as LAP4 TOR yeast 105.3, CIT2-GFP yeast 95.6, VLA-4 inh 13.4, RPL19A-GFP yeast 99.9, MEP2 TOR yeast 104.7 and AGP1-GFP MLPCN 102.9.
For CCOc1ccc(N(CC(=O)N2CCCCCC2)S(C)(=O)=O)cc1 the results were LAP4 TOR yeast 103.4, CIT2-GFP yeast 109.6, VLA-4 inh -10.8, RPL19A-GFP yeast 109.3, MEP2 TOR yeast 108.4 and AGP1-GFP MLPCN 110.3.
`O=C(COc1cc(Cl)c(Cl)cc1Cl)Nc1ccc([N+](=O)[O-])cc1Cl` gave LAP4 TOR yeast 97.8, CIT2-GFP yeast 111.0, VLA-4 inh 3.9, RPL19A-GFP yeast 105.6, MEP2 TOR yeast 106.3 and AGP1-GFP MLPCN 103.5.
For COc1ccc(CC(=O)Oc2ccc(Cl)cc2Br)cc1S(=O)(=O)N1CCOCC1 the results were LAP4 TOR yeast 104.8, CIT2-GFP yeast 92.8, VLA-4 inh 3.9, RPL19A-GFP yeast 95.4, MEP2 TOR yeast 85.3 and AGP1-GFP MLPCN 97.7.
`CCOc1ccccc1N(CC(=O)Nc1cccnc1)S(C)(=O)=O` gave LAP4 TOR yeast 98.5, CIT2-GFP yeast inconclusive, VLA-4 inh -0.9, RPL19A-GFP yeast 40.3*[may fluoresce violet] and MEP2 TOR yeast 552.5*[may fluoresce violet].
Screening Oc1ccccc1N=Nc1nc(-c2ccccc2)c(-c2ccccc2)[nH]1 returned LAP4 TOR yeast 117.9, CIT2-GFP yeast 94.2, VLA-4 inh 90.3*, RPL19A-GFP yeast 91.6, MEP2 TOR yeast 98.4 and AGP1-GFP MLPCN 84.7.
For Cc1cc(-c2ccc(N=Nc3c(S(=O)(=O)O)cc4cc(S(=O)(=O)O)cc(N)c4c3O)c(C)c2)ccc1N=Nc1c(S(=O)(=O)O)cc2cc(S(=O)(=O)O)cc(N)c2c1O the results were LAP4 TOR yeast 400.2*[may fluoresce red], CIT2-GFP yeast 51.1, VLA-4 inh 35.0, RPL19A-GFP yeast inconclusive, MEP2 TOR yeast 71.9 and AGP1-GFP MLPCN 53.0.
`CCCn1nc(C(=O)OCC(=O)c2ccc3c(c2)NC(=O)CO3)c2ccccc2c1=O` gave LAP4 TOR yeast 346.0*, CIT2-GFP yeast 169.4*, VLA-4 inh 11.8, RPL19A-GFP yeast 60.2, MEP2 TOR yeast active and AGP1-GFP MLPCN 253.8*.
